Bioassay records (PubChem BioAssay)
An excerpt weighted towards active compounds, which were near 3.6% of everything screened.
hDAT+cocaine: changed hDAT dopamine uptake under cocaine IC80, either direction, primary screen, cocaine antagonist project, cell-based, LLC-PK1 hDAT, [14C]-dopamine uptake, MLSMR | LLC-PK1 hDAT cells, [14C]-dopamine uptake with cocaine IC80; actives deviate in either direction | B-score at 10 µM | 110,000 compounds, 1.3% hits | AID 449768, 2010;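 active = Z score or B-score, a plate-position-corrected score, falls beyond the plate's 99.7% confidence bounds, in either direction; inactive = both scores lie inside the 99.7% bounds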;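 note: scored against the spread of the other compound wells on the same plate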
Target sequence (Q01959 whole entry, looked up): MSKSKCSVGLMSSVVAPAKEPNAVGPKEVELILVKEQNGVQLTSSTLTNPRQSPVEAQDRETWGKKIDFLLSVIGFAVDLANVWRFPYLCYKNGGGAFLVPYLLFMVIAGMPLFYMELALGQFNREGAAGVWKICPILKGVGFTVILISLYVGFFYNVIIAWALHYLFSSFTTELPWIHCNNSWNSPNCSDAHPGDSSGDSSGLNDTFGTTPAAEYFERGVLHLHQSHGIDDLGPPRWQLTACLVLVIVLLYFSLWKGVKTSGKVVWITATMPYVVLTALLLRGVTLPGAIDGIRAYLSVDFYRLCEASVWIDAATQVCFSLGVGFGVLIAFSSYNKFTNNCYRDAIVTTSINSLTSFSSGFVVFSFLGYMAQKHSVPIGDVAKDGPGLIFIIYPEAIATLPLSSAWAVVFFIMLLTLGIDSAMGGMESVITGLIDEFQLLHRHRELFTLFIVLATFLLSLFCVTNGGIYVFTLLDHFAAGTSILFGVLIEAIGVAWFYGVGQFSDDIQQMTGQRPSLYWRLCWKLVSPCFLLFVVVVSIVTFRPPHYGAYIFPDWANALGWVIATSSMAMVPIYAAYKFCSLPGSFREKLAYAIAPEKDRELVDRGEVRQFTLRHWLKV
WT yeast gro inh: growth inhibition of WT strain, primary screen, mitochondrial fusion inhibitor project, WT and mutant strains, chemical genetic; AID 1362, 2008; mitochondrial fusion phenotypic screen; inhibition, % at 10 µM; 190,000 compounds, 2.1% hits; in the data active = inhibition above about 58%; tested in S. cerevisiae
PTEN del growth: growth suppression of PTEN-null HCT116, primary screen, cell-based, CellTiter-Glo; HCT116 PTEN-null viability, 60 h; hits give low values; viability, % at 10 µM; 140,000 compounds, 1.2% hits;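 active = viability at or below a set limit, 4 SD under the median of all tested compounds, cut at about 3.7% in these data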;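 note: PTEN knockout HCT116 line with beta catenin targeted HCT116 as companion control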
bCat KO growth: primary screen for growth suppressors in beta-catenin knockout HCT116 cells (colon tumor, human) | 140,000 compounds, 1.5% hits | HCT116 beta-catenin knockout viability, CellTiter-Glo, 60 h; hits give low values | viability, % at 10 µM;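 active = viability at or under a set limit, the compound median less 4 SD, cut at about 6% in these data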;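 note: 0% = Hyamine 1622 control at 20 µM and 100% = untreated cell control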
* = called active by the depositor; . = no result given.

SMILES | hDAT+cocaine | WT yeast gro inh | PTEN del growth | bCat KO growth
Cc1ccccc1-n1nc(CSc2nc3ccccc3[nH]2)c(-c2ccccc2)c1N | . | 35.0 | 73.2 | 83.9
FC(F)(F)c1nc2ccccc2n2c(-c3ccc(Cl)cc3)nnc12 | -0.32 | -10.9 | 9.9 | 4.8*
COc1cc(NS(=O)(=O)c2ccc(Nc3nc(-c4ccccc4)cs3)cc2)nc(OC)n1 | . | -52.6 | 104.8 | 101.4
O=C(c1ccccn1)N1N=C2/C(=C/c3ccc(F)cc3)CCCC2C1c1ccc(F)cc1 (centres undefined) | . | 74.5* | 64.1 | 70.4
COc1ccc(OCCNC(=S)Nc2cccc3ccccc23)cc1 | 1.28 | 60.2* | 101.3 | 85.1
COc1ccc(C(=O)c2coc3ccc(O)c(CN4CCOCC4)c23)cc1 | 3.46* | 8.7 | 83.1 | 95.0
CC(C)Oc1ccc(/C=N/NC(=O)C(CSCc2ccccc2)NC(=O)c2ccc([N+](=O)[O-])cc2)cc1 (centres undefined) | -6.05* | -2.2 | 36.0 | 71.3
O=C1C2C3C=CC(C3)C2C(=O)N1/N=C/c1cc(Br)cc([N+](=O)[O-])c1O (centres undefined) | -2.79* | 0.4 | 95.3 | 100.3
Cc1ccc(-c2nn(-c3ccccc3)cc2CSC(=N)N)cc1 | 1.09 | 80.7* | 1.0* | 1.1*
Cc1ccccc1NC(=S)N(Cc1ccccn1)Cc1ccccc1Cl | . | 68.6* | . | .
Cc1onc(-c2ccccc2Cl)c1C(=O)Nc1nnc(C(C)C)s1 | 0.0543 | 10.8 | 104.0 | 98.3
O=C(N1CCOCC1)N1CCN(C(c2ccccc2)c2ccccc2)CC1 | 1.58 | 95.1* | 86.6 | 86.3
Cc1ccc(S(=O)(=O)n2c3ccc(Cl)cc3c3nc(C)sc32)cc1 | . | 63.8* | 82.9 | 80.1
Cc1c(Cl)cccc1NC(=S)NCCC(c1ccccc1)c1ccccc1 | -0.042 | 78.4* | 69.7 | 72.8
O=C1C=CC(O)(c2cc(=O)c3c(O)cc(O)cc3o2)C=C1 | -0.4 | -3.1 | 1.3* | 1.1*
CN(CC(=O)Nc1ccc(Cl)c(Cl)c1)C(=O)C12CC3CC(CC(C3)C1)C2 | . | 75.6* | 62.5 | 62.4
CC(C)(C)NC(=O)NC(=O)COC(=O)Cc1coc2ccc3ccccc3c12 | . | 70.2* | 83.0 | 96.3
Cc1cc(C)c2cc(CN(Cc3ccc4c(c3)OCO4)Cc3nnnn3Cc3ccco3)c(=O)[nH]c2c1 | 2.95* | 8.7 | 90.7 | 80.5
Cc1c(Br)c([N+](=O)[O-])nn1C(C)C(=O)NCC1CCCO1 (centres undefined) | . | 1.1 | . | .
COc1ccc(C(c2nnnn2C2CCCC2)N2CCC(C)CC2)cc1 (centres undefined) | -2.98* | 2.4 | 89.5 | 86.5
Cc1ccc2c(C(=O)N3CCN(c4ccccc4)CC3)cc(-c3cccnc3)nc2c1C | . | 73.3* | . | .
COc1cccc(/C=C/C(=O)c2ccc(NS(=O)(=O)c3ccc(C)cc3)cc2)c1 | . | 10.4 | 95.2 | 100.9
COc1ccc(C(=O)Nc2ccc(C(=O)OCC(=O)c3ccccc3)cc2)cc1 | -0.233 | 39.6 | 82.7 | 72.8
Cc1ccc(NC(=O)CCn2ccc([N+](=O)[O-])n2)nc1 | . | -2.0 | 85.1 | 88.2
S=C(NCc1ccco1)N1CCN(C(c2ccccc2)c2ccccc2)CC1 | -0.00288 | 63.5* | 77.7 | 86.1
SMILES | hDAT+cocaine | WT yeast gro inh | PTEN del growth | bCat KO growth
NS(=O)(=O)c1ccc(NC(=O)CN2CCCN(S(=O)(=O)c3ccc(F)cc3)CC2)cc1 | . | 2.4 | . | .
S=c1[nH]nc(-c2ccccn2)n1/N=C/c1ccc(-c2ccccc2Br)o1 | . | 27.5 | . | .
CC(C)Cn1c(=S)[nH]c2cc(Cl)ccc21 | . | 28.5 | . | .
COC(=O)CSC(=S)N1C(C)CCCC1C (centres undefined) | . | 8.7 | . | .
CCN(CC)c1ccc(C2C3CCCCC3(O)CCN2CC(=O)N2CCCCC2)cc1 (centres undefined) | -7.85* | 12.9 | 71.1 | 73.7
Fc1ccc(-c2cc3nc4c(c(N5CCOCC5)n3n2)CCCC4)cc1 | 0.673 | 1.9 | 72.2 | 77.2
O=C(Nc1ccc(S(=O)(=O)Nc2nccs2)cc1)c1cccc(N2C(=O)c3ccccc3C2=O)c1 | . | -8.7 | . | .
COc1ccc(Oc2coc3c(CN(C)C)c(O)ccc3c2=O)cc1 | -0.86 | 10.0 | 93.2 | 88.8
COc1ccc(NC(=O)Cn2nnc(-c3ccccc3NC(=O)c3cccs3)n2)cc1 | -0.681 | 7.5 | 50.0 | 62.0
COc1ccc(CC(=O)N2CCOCC2)cc1OC | -0.648 | 86.5* | 102.5 | 102.7
Cc1cccc(S(=O)(=O)Nc2nc3ccccc3nc2NCc2ccco2)c1 | . | 13.4 | 85.1 | 87.0
[O-][n+]1onc2c1CCc1c-2nn(-c2ccccc2Cl)[n+]1[O-] | 0.561 | -4.5 | 2.0* | 2.5*
O=c1cc(-c2ccccc2Cl)oc2cc(O)cc(O)c12 | 0.117 | 8.7 | 90.5 | 98.9
COc1cccc(C(=O)COC(=O)CCC(=O)NC2CCCCC2)c1 | . | -24.6 | . | .
Cc1ccc(-c2nc(SCC(=O)NCCN3C(=O)CSC3=O)[nH]c2-c2ccc(C)cc2)cc1 | . | -7.5 | 75.9 | 85.5
CCOC(=O)C(=O)N(Nc1ccccc1C)c1ccccc1C | . | 4.9 | . | .
CCOc1nc(NC2CCCCC2)nc(NC(C)(C)C)n1 | 0.701 | 58.4* | 63.8 | 70.1
Cn1nc(-c2ccc(NCCO)c([N+](=O)[O-])c2)c2ccccc2c1=O | . | -0.8 | . | .
CC1(C)c2[nH]c3ccccc3c2C[C@H]2C(=O)N(Cc3ccccc3)C(=O)N21 | 2.84* | . | . | .
O=C(NCc1ccco1)c1cccn2c(=O)c3cc4ccccc4cc3nc12 | . | 38.5 | 1.7* | 2.6*
COc1ccc(CCNC(=S)Nc2cc(C)cc(C)c2)cc1 | 0.852 | 59.0* | 70.9 | 84.1
COc1cccc(-c2ccc(=O)n(CC(=O)Nc3cc4c(cc3NC(C)=O)OCCO4)n2)c1 | 0.451 | -1.2 | 94.8 | 99.4
Cc1ccc(NC(=O)c2[nH]cnc2C(=O)NN)cc1 | . | -2.5 | . | .
COC(=O)c1ccc(/C=C/C(=O)c2cccc(OC)c2)cc1 | . | 13.9 | 1.9* | 2.1*
N#C/C(=C\c1ccccc1[N+](=O)[O-])C(=O)NC1CCCCC1 | . | 58.1* | . | .
SMILES | hDAT+cocaine | WT yeast gro inh | PTEN del growth | bCat KO growth
O=S(=O)(Nc1ccc(-n2cccc2)cc1)c1ccc(F)cc1 | . | -11.0 | . | .
COc1ccc(C(C(=O)NC2CCCC2)N(Cc2cccs2)C(=O)c2ccn[nH]2)cc1OC (centres undefined) | . | -12.3 | . | .
Cc1cc(C)n(-c2ccc3cccc(NS(C)(=O)=O)c3n2)n1 | -0.65 | -4.5 | 5.2 | 3.6*
CCCNC(=O)C(=O)NCCC1=CCCCC1 | 0.134 | -2.2 | 90.8 | 89.9
COc1ccc([N+](=O)[O-])cc1NC(=O)c1cn(-c2ccc(C)c(C)c2)c(=O)c2ccccc12 | . | 0.5 | 62.2 | 50.8
COc1ccc(NC(=S)N2CCC(N(C)CC3CCCO3)CC2)cc1Cl (centres undefined) | . | -4.8 | 97.2 | 106.0
Cc1cccc(Nc2nc(NCc3ccco3)c3ccccc3n2)c1 | . | 98.2* | 1.8* | 1.8*
CCOC(=O)c1c(/N=C/C2=C(O)CCCC2=O)sc(C)c1C | . | 1.1 | 99.0 | 96.3
O=[N+]([O-])c1ccc(N=NN(CCO)CCO)cc1 | . | 0.9 | 91.2 | 91.6
COc1ccc(-c2nn(-c3ccccc3)cc2C(=O)OCC(=O)c2ccc(C)c([N+](=O)[O-])c2)cc1 | . | 8.3 | 63.8 | 77.5
Clc1ccc(-c2cc3ccccc3nc2N2CCCC2)cc1 | -0.653 | 69.5* | 79.1 | 92.4
